Source: PubChem BioAssay AID588742 (Southern Research Specialized Biocontainment Screening …, 2011)
About 410 (23%) of roughly 1,800 compounds were called active. The list is a sample of the results. Results with a measured potency or affinity are listed apart. Unmarked numbers belong to inactive results. How the calls were made is not given here.

Assay: viability of Vero cells under compound – cytotoxicity control for flavivirus capping enzyme inhibitors (AID 588742)
Settings: cytotoxicity counter-screen; series mostly up to 40 µM; viability: at the top concentration

| SMILES | viability [%] |
| --- | --- |
| Cc1ccc(C2c3sc(=O)[nH]c3SC3C(=O)NC(=O)C32)cc1 (stereo not given) | 98.6 |
| COc1cccc(/C=C2\SC(=S)N(NS(=O)(=O)c3ccc(C)cc3)C2=O)c1OC | 86.8 |
| CC1(C)CC(=O)C(C(c2ccc(Br)cc2)C2C(=O)CC(C)(C)CC2=O)C(=O)C1 | 96.5 |
| CC1=NN(Cc2ccccc2)C(=O)C1C(c1ccccc1)C(C#N)C#N (stereo not given) | 88.9 |
| CCOc1ccccc1NC(=O)CN1C(=O)COc2ccc(S(=O)(=O)N3CCOCC3)cc21 | 101 |
| Cc1cc(OCC(=O)NC2CCN(Cc3ccccc3)CC2)c2c(C)c(C)c(=O)oc2c1 | 101 |
| O=C1/C(=C/c2ccc(C(=O)O)cc2)CCC/C1=C\c1ccc(C(=O)O)cc1 | 114 |
| O=C1ON=C(c2cccc([N+](=O)[O-])c2)/C1=C/c1ccc(O)cc1 | 80.4 |
| O=C(O)c1cccc(N2C(=O)C=CC2=O)c1 | 107 |
| Cc1ccc([C@H]2C(C(=O)O)=CC[C@@H](c3ccc(Cl)c(Cl)c3)N2S(=O)(=O)c2ccc(C)cc2)cc1 | 84.2 |
| O=C(COc1ccccc1/C=C\c1[nH]c(=O)[nH]c(=O)c1[N+](=O)[O-])Nc1ccccc1 | 109 |
| CCOC(=O)CC1=NN(c2ccccc2)C(=O)/C1=C\c1ccc(OC)cc1OC | 94.6 |
| CCOC(=O)c1c2c(c(=S)n(-c3ccccc3)c1N)CCC2 | 82.2 |
| O=S(=O)(Nc1nc(-c2sccc2Cl)cs1)c1cc(Cl)ccc1Cl | 99.7 |
| Fc1cccc(Cl)c1CNc1ccc(N2CCCC2)cc1 | 84.4 |
| CCN1C(=NCc2ccccc2)N[C@@H](c2ccccc2)[C@H](C(=O)OC)[C@H]1C | 97.6 |
| O=C(Cc1ccc(Br)cc1)Nc1ccc2[nH]ncc2c1 | 90.6 |
| CN(CCO)c1cc(Sc2nc3ccccc3s2)c2nonc2c1[N+](=O)[O-] | 98.6 |
| O=c1cc(-c2ccccc2)[nH]c2[nH]n(-c3ccccc3)c(=O)c12 | 97 |
| O=C(O)c1ccc(Cl)c(S(=O)(=O)Nc2ccccc2C(=O)Nc2ccc(Cl)cc2)c1 | 94.1 |
| Cc1ccc(C)c(S(=O)(=O)Nc2ccccc2C(=O)Nc2ccc(S(=O)(=O)Nc3ncccn3)cc2)c1 | 102 |
| CC(=C\c1ccccc1)/C=C1/SC(=S)N(C(C(=O)O)C(C)C)C1=O (stereo not given) | 99.2 |
| Oc1cccc(/C=N/N=C/c2cccc(O)c2O)c1O | 86.5 |
| Oc1ccc(/C=N/N2CCCCC2)c(O)c1O | 96 |
| CCN(CC)S(=O)(=O)c1cccc(C(=O)N/N=C/c2ccc(O)c(O)c2O)c1 | 99.8 |

| SMILES | viability [%] |
| --- | --- |
| Cc1cc(C(=O)N/N=C/c2ccc(O)c(O)c2O)c(C)n1-c1ccccc1 | 85 |
| O=C1N=c2ccccc2=C1c1sc(=S)n(NC(=O)c2cccc(O)c2)c1O | 99.3 |
| CC1=NN(c2ccc(C)cc2C)C(=O)C1C(c1ccccc1)C1C(=O)N(c2ccc(C)cc2C)N=C1C (stereo not given) | 92.2 |
| O=C(O)c1ccccc1-c1ccccc1C(=O)Nc1ccc2c(c1)oc(=O)c1ccccc12 | 108 |
| Cc1cc(C)c(C(=O)COc2cccnc2[N+](=O)[O-])cc1C | 99 |
| COc1ccc(/C=N/NC(=O)c2nn(-c3ccccc3)c(=O)c3c(N)scc23)cc1 | 94 |
| Nc1scc2c(C(=O)N/N=C/c3ccc(Cl)cc3)nn(-c3ccccc3)c(=O)c12 | 94 |
| Cc1[nH]c(=O)c(C#N)c(C)c1CCC(=O)Nc1cc(S(C)(=O)=O)ccc1Cl | 105 |
| N#Cc1c([N+](=O)[O-])cc([N+](=O)[O-])cc1S(=O)(=O)Cc1ccccc1 | 96.8 |
| CSc1nc(SCC(=O)O)c2sc3nc(-c4ccccc4)c4c(c3c2n1)CCC4 | 95.7 |
| CCCS(=O)(=O)c1nc(S(=O)(=O)c2ccc(C)cc2)c(N2CCC(O)CC2)s1 | 103 |
| O=C(O)c1cccc2c1C(=O)c1ccc(-c3ccc(F)cc3OCc3ccccc3)cc1S2(=O)=O | 109 |
| Cc1nc(N2C(=O)C(=O)/C(=C(/O)c3ccccc3)C2c2ccco2)sc1C (stereo not given) | 85 |
| CCCOc1ccc(/C=C2/C(=O)ON=C2C)cc1OCC | 105 |
| C=CCOc1ccc(/C=C2/C(=O)ON=C2C)cc1OCC | 102 |
| CCc1cc(=O)oc2cc(OCC(=O)NCCCn3ccnc3)c(Cl)cc12 | 98.5 |
| CC1(C)CC(=O)C(=Cc2cn(CCC#N)nc2-c2ccc(F)cc2)C(=O)C1 | 105 |
| CCOc1cc(/C=C2\NC(=O)NC2=O)cc([N+](=O)[O-])c1O | 112 |
| COc1ccc2c(c1)Cc1cc(NC(=O)c3ccccc3-c3ccccc3C(=O)O)ccc1-2 | 95.3 |
| O=C(NCCCl)NNC(=O)c1cc2ccccc2cc1O | 94.7 |
| COc1ccc(NC(=O)Nc2c(O)ccc3ccccc23)cc1 | 94.1 |
| COc1ccccc1NC(=O)NNC(=O)c1cc2ccccc2cc1O | 84.9 |
| O=C1c2ccccc2C(O)(c2ccccc2)N1c1ccc([N+](=O)[O-])cc1Cl (stereo not given) | 90.8 |
| CCC1(C)Cc2c(sc3[nH]c(=O)[nH]c(=O)c23)CS1 (stereo not given) | 104 |
| CC1(C)Cc2c(sc3nc4n(-c5ccccc5)c(=O)c(CCC(=O)O)nn4c(=O)c23)CO1 | 108 |
